Experimental data reported in PubChem BioAssay AID1159580 (chemical genetic matrix, 2015).
Among all 5,500 compounds or so, about 2,000 (36%) were called active. Another 18% or so got no clear call; they are omitted. Cut-off read from the data, not from the text of the source: active = normalized growth mostly below about 0.91 (no sharp cut-off); inconclusive = no clear call, values can overlap the other calls; inactive = mostly above about 0.92. Some of the results follow.

Assay: chemical genetic growth profiling, strain panel (AID 1159580);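 note: tested at 20 µM; growth read once vehicle control cultures reached saturation at 30 °C; 1 = growth at the plate median or of vehicle wells; lower values mean less growth of the strain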
Settings: growth OD

Measured: normalized growth

CCCCSP(=O)(SCCCC)SCCCC
inactive: S. cerevisiae deletion strains, locus YAL013W, strain DEP1, active compounds read low 1.01 | S. cerevisiae deletion strains, locus YBR021W, strain FUR4, active compounds read low 1 | S. cerevisiae deletion strains, locus YBR229C, strain ROT2, active compounds read low 1.01 | S. cerevisiae deletion strains, locus YCL029C, strain bik1, active compounds read low 1.01 | S. cerevisiae deletion strains, locus YDL035C, strain GPR1, active compounds read low 1.01 | S. cerevisiae deletion strains, locus YDL074C, strain BRE1, active compounds read low 1.04 | S. cerevisiae deletion strains, locus YDL101C, strain DUN1, active compounds read low 1.02 | S. cerevisiae deletion strains, locus YDL134C, strain PPH21, active compounds read low 1.01 | S. cerevisiae deletion strains, locus YDL185W, strain tfp1, active compounds read low 1.01 | S. cerevisiae deletion strains, locus YDL192W, strain arf1, active compounds read low 1.01 | S. cerevisiae deletion strains, locus YDR101C, strain arx1, active compounds read low 1.01 | S. cerevisiae deletion strains, locus YDR150W, strain NUM1, active compounds read low 1.01 | S. cerevisiae deletion strains, locus YDR162C, strain NBP2, active compounds read low 1.02 | S. cerevisiae deletion strains, locus YDR318W, strain mcm21, active compounds read low 1.01 | S. cerevisiae deletion strains, locus YDR388W, active compounds read low 1.01 | S. cerevisiae deletion strains, locus YDR502C, strain sam2, active compounds read low 1.01 | S. cerevisiae deletion strains, locus YEL061C, strain CIN8, active compounds read low 1.01 | S. cerevisiae deletion strains, locus YER110C, active compounds read low 1.01 | S. cerevisiae deletion strains, locus YER155C, strain BEM2, active compounds read low 1.01 | S. cerevisiae deletion strains, locus YER167W, strain BCK2, active compounds read low 1.02 | S. cerevisiae deletion strains, locus YGL078C, strain dbp3, active compounds read low 1.01 | S. cerevisiae deletion strains, locus YGL086W, strain mad1, active compounds read low 1 | S. cerevisiae deletion strains, locus YGL248W, strain PDE1, active compounds read low 1.02 | S. cerevisiae deletion strains, locus YGR078C, strain PAC10, active compounds read low 1.02 | S. cerevisiae deletion strains, locus YGR135W, strain pre9, active compounds read low 1 | S. cerevisiae deletion strains, locus YGR229C, strain SMI1, active compounds read low 1.04 | S. cerevisiae deletion strains, locus YGR252W, strain gcn5, active compounds read low 0.984 | S. cerevisiae deletion strains, locus YHR030C, strain SLT2, active compounds read low 1.02 | S. cerevisiae deletion strains, locus YHR079C, strain IRE1 (second series), active compounds read low 1.01 | S. cerevisiae deletion strains, locus YHR094C, strain hxt1, active compounds read low 1 | S. cerevisiae deletion strains, locus YHR129C, strain ARP1, active compounds read low 1.02 | S. cerevisiae deletion strains, locus YHR200W, strain rpn10, active compounds read low 1 | S. cerevisiae deletion strains, locus YIL066C, strain RNR3, active compounds read low 1.02 | S. cerevisiae deletion strains, locus YIL073C, strain SPO22, active compounds read low 1.06 | S. cerevisiae deletion strains, locus YIL125W, strain kgd1, active compounds read low 1.01 | S. cerevisiae deletion strains, locus YIR030C, strain dcg1, active compounds read low 0.996 | S. cerevisiae deletion strains, locus YJL095W, strain BCK1, active compounds read low 1.05 | S. cerevisiae deletion strains, locus YJL134W, strain LCB3, active compounds read low 1.02 | S. cerevisiae deletion strains, locus YJL168C, strain set2, active compounds read low 1.01 | S. cerevisiae deletion strains, locus YJL187C, strain SWE1 (second series), active compounds read low 1.01 | S. cerevisiae deletion strains, locus YJR043C, strain POL32, active compounds read low 1.01 | S. cerevisiae deletion strains, locus YJR075W, strain HOC1, active compounds read low 1.02 | S. cerevisiae deletion strains, locus YKL009W, strain mrt4, active compounds read low 0.961 | S. cerevisiae deletion strains, locus YKL068W, active compounds read low 1.01 | S. cerevisiae deletion strains, locus YKL085W, strain MDH1 (second series), active compounds read low 1.01 | S. cerevisiae deletion strains, locus YKL085W, strain MDH1, active compounds read low 1.01 | S. cerevisiae deletion strains, locus YKL190W, strain CNB1, active compounds read low 1.02 | S. cerevisiae deletion strains, locus YKR001C, strain vps1, active compounds read low 1.01 | S. cerevisiae deletion strains, locus YLR039C, strain RIC1, active compounds read low 1.05 | S. cerevisiae deletion strains, locus YLR058C, strain SHM2, active compounds read low 1.01 | S. cerevisiae deletion strains, locus YLR102C, strain apc9, active compounds read low 0.995 | S. cerevisiae deletion strains, locus YLR262C, strain YPT6, active compounds read low 1.04 | S. cerevisiae deletion strains, locus YLR268W, strain sec22, active compounds read low 1.01 | S. cerevisiae deletion strains, locus YLR330W, strain CHS5, active compounds read low 1.01 | S. cerevisiae deletion strains, locus YLR342W, strain FKS1 (second series), active compounds read low 1.04 | S. cerevisiae deletion strains, locus YLR371W, strain rom2, active compounds read low 0.999 | S. cerevisiae deletion strains, locus YLR418C, strain cdc73, active compounds read low 1.02 | S. cerevisiae deletion strains, locus YML016C, strain PPZ1, active compounds read low 1.02 | S. cerevisiae deletion strains, locus YML032C, strain rad52, active compounds read low 1.01 | S. cerevisiae deletion strains, locus YML124C, strain tub3, active compounds read low 1.01 | S. cerevisiae deletion strains, locus YMR078C, strain ctf18, active compounds read low 1.01 | S. cerevisiae deletion strains, locus YMR223W, strain ubp8, active compounds read low 1 | S. cerevisiae deletion strains, locus YMR263W, strain SAP30, active compounds read low 1.02 | S. cerevisiae deletion strains, locus YMR307W, strain GAS1, active compounds read low 1.2 | S. cerevisiae deletion strains, locus YNL067W, strain RPL9B, active compounds read low 1.01 | S. cerevisiae deletion strains, locus YNL128W, strain TEP1, active compounds read low 1.01 | S. cerevisiae deletion strains, locus YNL153C, strain GIM3, active compounds read low 1.01 | S. cerevisiae deletion strains, locus YNL233W, strain BNI4, active compounds read low 1.01 | S. cerevisiae deletion strains, locus YNL250W, strain rad50, active compounds read low 1.01 | S. cerevisiae deletion strains, locus YNL271C, strain bni1, active compounds read low 0.998 | S. cerevisiae deletion strains, locus YNL298W, strain CLA4, active compounds read low 1.02 | S. cerevisiae deletion strains, locus YNL307C, strain MCK1, active compounds read low 0.992 | S. cerevisiae deletion strains, locus YNL322C, strain KRE1, active compounds read low 1.01 | S. cerevisiae deletion strains, locus YNR052C, strain pop2, active compounds read low 1.01 | S. cerevisiae deletion strains, locus YOL006C, strain TOP1, active compounds read low 1.07 | S. cerevisiae deletion strains, locus YOL012C, strain htz1 0.841 | S. cerevisiae deletion strains, locus YOL147C, strain pex11, active compounds read low 1.01 | S. cerevisiae deletion strains, locus YOR061W, strain CKA2, active compounds read low 1.01 | S. cerevisiae deletion strains, locus YOR069W, strain VPS5, active compounds read low 1.02 | S. cerevisiae deletion strains, locus YOR136W, strain idh2, active compounds read low 1 | S. cerevisiae deletion strains, locus YOR144C, strain elg1, active compounds read low 1.02 | S. cerevisiae deletion strains, locus YOR184W, strain ser1, active compounds read low 0.987 | S. cerevisiae deletion strains, locus YOR316C, strain cot1, active compounds read low 1.01 | S. cerevisiae deletion strains, locus YPL055C, strain LGE1, active compounds read low 1.03 | S. cerevisiae deletion strains, locus YPL241C, strain CIN2, active compounds read low 1.02 | S. cerevisiae deletion strains, locus YPR119W, strain clb2, active compounds read low 1.01 | S. cerevisiae deletion strains, locus YPR141C, strain kar3, active compounds read low 1.02 | S. cerevisiae deletion strains, locus YPR163C, strain tif3, active compounds read low 1.01 | S. cerevisiae deletion strains, locus YPR167C, strain met16, active compounds read low 1 | S. cerevisiae deletion strains, strain wtn01, active compounds read low 0.996 | S. cerevisiae strains, strain wild type, active compounds read low 1.02
